Pf growth 96h – inhibits malaria parasite growth, 96 h. hit rate 6.9% among 320,000. AID 504834. Potency, µM (titrated, usually from 28.7 µM), hits mostly inhibitors. P. falciparum luciferase reporter growth, 96 h
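Plates of compound plus infected erythrocytes (2% hematocrit, 0.05% parasitemia final) incubate 96 hours, 37 C, 5% CO2. Detection reagent added; reduced luminescence from the parasites' luciferase reporter flags inhibition.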
Pf growth 48h – P. falciparum growth inhibition at 48 hours (one generation); AID 504832; hit rate 5.9% among 310,000; Potency, µM (series often up to 28.7 µM), usual class: inhibitors; P. falciparum luciferase growth in erythrocytes, 48 h
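Firefly luciferase activity from engineered P. falciparum reports growth; inhibitors lower the luminescent signal. Cultures contained 2% hematocrit erythrocytes at 0.1% final parasitemia.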
HCMV antiviral – blocks human cytomegalovirus replication. HFF cells, HCMV-luciferase reporter, 72 h; hits give low values. hit rate 4.5% among 410,000. activity change, negative = inhibition, % at 57.5 µM. AID 1259415; in the data active = activity change below about -60%; inconclusive = no clear call, values can overlap the other calls; inactive = above about -39%
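Human foreskin fibroblasts infected with luciferase-reporter HCMV at MOI 1 PFU/cell, compounds at two doses. Luciferase measured 72 h post infection; normalized to buffer-only basal and Salinomycin (10uM) controls.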
HCV inhibitor – HCV inhibition; AID 651820; hit rate 3.4% among 340,000; Huh7.5.1 HCVcc-Cre infection, luciferase reporter, 44 h; Potency, µM (highest dose often 41.8 µM), most hits filed as inhibitors
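HCVcc-Cre virus at an moi near 0.5 was added right after compound to cells cultured 4 h from seeding (1,000 cells/well). Luciferase activity was determined 44 h later, 15 min after substrate addition at RT.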
Lassa entry inh – Lassa virus entry inhibition; Potency, µM (titrated, usually from 37.9 µM), actives largely listed as inhibitors; Lassa virus pseudotype entry inhibition, cell reporter; hit rate 1.2% among 300,000; calls by dose curve; tested in HEK293 cells; note: nearly all actives have a fitted effect of over 50% in size
MARV entry inh – Marburg virus entry inhibition; hit rate 1.8% among 300,000; Marburg virus pseudotyped entry inhibition, cell reporter; AID 540276; Potency, µM (doses to about 37.8 µM), most hits filed as inhibitors; calls by dose curve; tested in HEK293 cells
Large screens that a line does not name were inactive; ! = repeats disagree. An excerpt weighted towards active compounds, which were near 14% of everything screened. Unless noted, calls come from the whole dose curve; as a rule, active = well fitted inhibition curve with a large enough effect; inconclusive = small, poorly fitted or top-dose-only effect, or another doubt; inactive = no such curve, though single readings can be large or run the other way.

OC(CCN1CCCCC1)(c1ccccc1)c1ccccc1	Pf growth 96h inconclusive, Pf growth 48h inconclusive, HCMV antiviral -81, MARV entry inh inconclusive
Cc1nnc(SCc2ccccn2)n(N)c1=O	none (no result: Lassa entry inh)
COc1ccc(C2c3cc(OC)c(OC)cc3CCN2C(=O)c2ccccc2Br)cc1OC (centres undefined)	Pf growth 96h inconclusive, Pf growth 48h 12µM, HCV inhibitor inconclusive (no result: Lassa entry inh, MARV entry inh)
CC(C)[Si]1(C(C)C)OCC2OC(n3cnc4c(N)ncnc43)C(N)C2O[Si](C(C)C)(C(C)C)O1 (centres undefined)	HCV inhibitor inconclusive, Lassa entry inh inconclusive, MARV entry inh 12.6µM (no result: Pf growth 96h, Pf growth 48h)
Cc1ccc(NC(=O)c2cc(S(=O)(=O)N(C)C3CCCCC3)ccc2F)cc1C	none (no result: Pf growth 96h, Pf growth 48h, HCV inhibitor, MARV entry inh)
Cc1nc2c3cc(F)ccc3n(CCN3CCCCC3)c2s1	Pf growth 48h inconclusive, MARV entry inh 7.08µM
Cc1ccc(-n2ncc(C(=O)NC3CCCCC3)c2C2CCN(C(=O)OC(C)(C)C)CC2)cc1	Lassa entry inh inconclusive (no result: Pf growth 96h, Pf growth 48h, HCV inhibitor, MARV entry inh)
O=C(O)c1ccc2c(=O)[nH]c(CCl)nc2c1	Pf growth 96h 13.1µM, Pf growth 48h inconclusive
Fc1ccccc1CNC1CN2CCC1CC2 (centres undefined)	none (no result: Lassa entry inh)
COc1ccccc1NC(=O)Cn1nc(-c2ccncc2)nc1SCC(=O)NC1CCCC1	HCMV antiviral -76, HCV inhibitor inconclusive, MARV entry inh inconclusive
COc1ccccc1CNC(=O)COC(=O)c1c(C)nn(-c2ccccc2)c1Cl	Pf growth 96h inconclusive, HCV inhibitor 11µM (no result: Lassa entry inh, MARV entry inh)
COc1ccc(-c2[nH]c(-c3ccc(F)cc3)nc2SCC(=O)Nc2ccc(OC)c(OC)c2)cc1	MARV entry inh inconclusive (no result: Pf growth 96h, Pf growth 48h, HCV inhibitor)
O=C(CCCN1CCC(n2c(=O)[nH]c3ccccc32)CC1)c1ccc(F)cc1	Pf growth 96h 10µM, Pf growth 48h 0.81µM, HCV inhibitor inconclusive (no result: Lassa entry inh, MARV entry inh)
CC(NC(=O)Nc1ccccc1)C(c1ccccc1)N1CCOCC1 (centres undefined)	none
Ic1ccccc1CN[C@@H]1C2CCN(CC2)[C@H]1C(c1ccccc1)c1ccccc1	MARV entry inh 4.6µM (no result: Pf growth 96h, Pf growth 48h, HCMV antiviral, HCV inhibitor, Lassa entry inh)
COc1ccccc1NC(=O)Cc1nnc(SCC(=O)NC2CCCC2)n1C	none
CCOC(=O)c1nnn(-c2nonc2N)c1-c1cccs1	none
COc1ccc(NC(=O)Cn2c(SCc3ccc(F)cc3)nc3cccnc32)cc1OC	none (no result: Pf growth 96h, Pf growth 48h, HCV inhibitor, MARV entry inh)
COC(=O)c1ccc(-n2c(C)cc(C(=O)CSc3ccc(NC(C)=O)cc3)c2C)cc1	Pf growth 96h inconclusive, Pf growth 48h inconclusive, Lassa entry inh inconclusive, MARV entry inh inconclusive
COc1cccc(NC(=O)c2cc(=O)c3ccccc3o2)c1	none (no result: Lassa entry inh, MARV entry inh)
Cc1[nH]n(-c2cccc3ccccc23)c(=O)c1/C=N/NC(=O)c1cccc([N+](=O)[O-])c1	Pf growth 48h inconclusive, HCMV antiviral -101, HCV inhibitor inconclusive, MARV entry inh inconclusive
CC(CN1CCCCCC1)C(=O)NN (centres undefined)	Lassa entry inh inconclusive
C/C=C(\C)C(=O)N[C@@H](C)CN1C2=NC[C@H](C(C)C)N2C[C@H]1Cc1ccc(OC)cc1	Pf growth 48h inconclusive (no result: Lassa entry inh, MARV entry inh)
CCOC(=O)c1nnn(-c2nonc2N)c1-c1cccc2ccccc12	Pf growth 96h 5.2µM, Pf growth 48h 3.3µM, Lassa entry inh inconclusive, MARV entry inh inconclusive
COc1ccc(NC(=S)N(CCCN2CCC(C)CC2)Cc2cccs2)cc1Cl	HCMV antiviral -90, HCV inhibitor inconclusive, Lassa entry inh inconclusive, MARV entry inh inconclusive
O=C(NCC1CCCO1)c1ccc2c(=O)n(Cc3ccc(Cl)cc3)c(=S)[nH]c2c1 (centres undefined)	Pf growth 96h inconclusive, Lassa entry inh inconclusive, MARV entry inh inconclusive
CCNC(=S)N/N=C(\C)c1ccc2ccccc2c1OC(F)F	Pf growth 96h inconclusive, Pf growth 48h 10µM, HCV inhibitor inconclusive, Lassa entry inh inconclusive, MARV entry inh inconclusive
COCCNC(=S)N1CCc2cc(OC)c(OC)cc2C1COc1cc(C)cc(C)c1 (centres undefined)	Pf growth 96h inconclusive, Pf growth 48h 11.7µM, HCV inhibitor inconclusive, MARV entry inh 7.94µM
COc1ccc(-c2csc(NC(=O)CSc3ccc(Br)cc3)n2)c(OC)c1	Pf growth 96h inconclusive, Pf growth 48h inconclusive, Lassa entry inh 12.6µM, MARV entry inh inconclusive

Screening data as filed in PubChem.
